Laboratory results reported in PubChem BioAssay.
Calls of active or inactive are those of the source. Unless noted, the rule behind the calls is not given here.

Experiments:
[1] = system: XIP peptide (Xip251-270) binding; experiment: XIP fragment 251-270 binding compounds – biochemical, small-molecule microarray, fluorescence 635/667 nm, 0.1 µg/mL protein, primary screen (AID 1182); settings: fluorescent protein binding, 635 nm, higher = more signal, called active from +8 up or from −8 down
XIP peptide (Xip251-270) = experiment: compounds binding XIP fragment 251-270 – biochemical, small-molecule microarray, fluorescence 635/667 nm, 0.5 µg/mL protein, primary screen (AID 1183); settings: fluorescence 635 nm, higher = more signal
[2] = blood-stage malaria parasite viability loss – strain 3D7, DAPI fluorescence, 100 nL, primary screen (AID 1184);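 note: parasites grown inside human red blood cells in medium with human serum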; settings: P. falciparum 3D7 growth, 3 d, higher = more signal
[3] = target: Homeobox protein Hox-A13 (Mus musculus) (UniProt Q62424); experiment: disruptors of Hoxa13 oligonucleotide interaction – biochemical, fluorescence polarization, labeled oligonucleotide, primary screen (AID 1185); settings: Hoxa13:DNA binding, 15 min, higher = more signal, called active from +8 up or from −8 down
[4] = blockers of DNA damage checkpoint Chk1 activation – imaging, HeLa, hydroxyurea, phospho-Chk1 antibody, percent positive cells, primary screen (AID 1186); settings: hydroxyurea-induced phospho-Chk1 immunofluorescence imaging, higher = more signal
[5] = blockers of DNA damage checkpoint Chk1 activation – imaging, HeLa, hydroxyurea, phospho-Chk1 nuclear intensity, primary screen (AID 1187); settings: hydroxyurea-induced phospho-Chk1 immunofluorescence imaging, higher = more signal

Homeobox protein Hox-A13 (Mus musculus), sequence (Q62424 whole entry, looked up): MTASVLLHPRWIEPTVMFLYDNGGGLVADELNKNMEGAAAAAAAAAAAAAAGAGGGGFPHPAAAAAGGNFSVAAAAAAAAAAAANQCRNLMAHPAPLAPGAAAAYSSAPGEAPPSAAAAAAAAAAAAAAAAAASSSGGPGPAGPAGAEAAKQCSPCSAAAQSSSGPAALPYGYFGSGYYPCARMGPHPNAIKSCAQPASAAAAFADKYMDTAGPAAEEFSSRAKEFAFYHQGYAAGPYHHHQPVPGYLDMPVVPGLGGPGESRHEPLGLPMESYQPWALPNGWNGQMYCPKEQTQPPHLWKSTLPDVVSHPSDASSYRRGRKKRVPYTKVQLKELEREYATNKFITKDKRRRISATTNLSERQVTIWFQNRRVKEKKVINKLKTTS

SMILES	composite z-score [1]	composite z-score (XIP peptide (Xip251-270))	z-score [2]	z-score [3]	z-score [4]	z-score [5]
C=CCC(OC(C)=O)[C@@H]1[C@@H](N(Cc2cccc3ccccc23)C(=O)Cc2ccc(F)cc2)c2cc(OCCCO)ccc2N1C(=O)c1ccc(-c2ccccc2)cc1 (some centres not stated)	-1.31 (inactive)	-1.14	-1.69	-1.09 (inactive)	0.19 (inactive)	-0.39 (inactive)
COc1cc2c(cc1OC)CN(C(=O)[C@@H]1[C@H]3C(=O)O[C@H](c4ccccc4)[C@H](c4ccccc4)N3[C@H](c3ccc(O)cc3)[C@@]13C(=O)Nc1ccc(C#CCCO)cc13)CC2	1.33 (inactive)	0.723	-1.16	-2.6 (inactive)	0.189 (inactive)	0.28 (inactive)
C=CCNC(=O)[C@H]1[C@@H]2C(=O)O[C@@H](c3ccccc3)[C@@H](c3ccccc3)N2[C@@H](c2ccc(OCCO)cc2)[C@]12C(=O)N(C(=O)OCCOC)c1ccc(C#Cc3ccc(OC)cc3)cc12	0.0294 (inactive)	0.719	-2.38	4.25 (inactive)	-0.499 (inactive)	-0.744 (inactive)
COc1ccc([Si](C)(C)[C@H]2[C@H](CC(=O)N3Cc4ccccc4C[C@H]3CO)O[C@@]3(C(=O)N(Cc4ccc(N5C(=O)c6cccc7cccc5c67)cc4)c4ccccc43)[C@@H]2C)cc1	1.23 (inactive)	0.738	-1.79	-2.7 (inactive)	-1.02 (inactive)	-0.113 (inactive)
COc1cc(NN2C(C(O)C3CCCCC3)C=CC3C(=O)N(C)C(=O)C32)cc(OC)c1OC (configuration not stated)	0.123 (inactive)	0.704	-0.246	-4.48 (inactive)	0.281 (inactive)	0.264 (inactive)
C=C/C=C/[C@@H]1C(=C)CN([C@@H](Cc2ccccc2)C(=O)OC)[C@H]1[C@@H](O)Cc1ccccc1	0.661 (inactive)	0.58	0.135	-1.8 (inactive)	-0.176 (inactive)	0.221 (inactive)
COc1cc(NN2C(C(O)c3ccc(I)cc3)C=CC3C(=O)N(c4ccccc4)C(=O)C32)cc(OC)c1OC (configuration not stated)	0.204 (inactive)	0.816	-0.908	-4.54 (inactive)	0.505 (inactive)	0.241 (inactive)
CCOC(=O)C=Cc1cc(F)ccc1O	0.198 (inactive)	0.487	-1.65	-0.42 (inactive)	0.631 (inactive)	-1.13 (inactive)
COc1cc(C(O)C2C=CC3C(=O)N(Cc4ccccc4)C(=O)C3N2n2cnnc2)cc(OC)c1OC (configuration not stated)	0.494 (inactive)	0.435	0.551	-1.38 (inactive)	0.102 (inactive)	0.263 (inactive)
CC1CC/C=C\[C@H]2OC34C=CCN(CCN5CCOCC5)C(=O)[C@H]3N(C(C)CO)C(=O)[C@@H]4C2C(=O)O1 (some centres not stated)	-0.153 (inactive)	0.371	-0.359	-5.12 (inactive)	0.16 (inactive)	0.219 (inactive)
Nc1cc(Br)ccc1C(=O)O	0.513 (inactive)	-0.244	1.1	0.686 (inactive)	0.132 (inactive)	0.343 (inactive)
COC(=O)[C@@]1(Cc2ccc(OC)cc2)[C@H]2c3cc(C(=O)N4CCCC4)n(Cc4ccc(S(C)(=O)=O)cc4)c3C[C@H]2CN1C(=O)c1ccccc1	0.807 (inactive)	0.511	-1.42	-3.91 (inactive)	0.364 (inactive)	0.202 (inactive)
C=CC1c2cc(O)c(OC)cc2CCN1Cc1ccc([N+](=O)[O-])o1 (configuration not stated)	0.835 (inactive)	0.905	-0.83	-4.18 (inactive)	-0.131 (inactive)	0.406 (inactive)
C=CCN1C(=O)[C@]2(O[C@H](CCO)[C@@H]([Si](C)(C)c3ccc(OC)cc3)[C@@H]2C)c2cc(NC(=O)c3ccc(OC)cc3)ccc21	-0.129 (inactive)	0.456	-2.64	-5.32 (inactive)	-0.97 (inactive)	-0.881 (inactive)
CC(C)[Si]1(C(C)C)OCc2cc(-c3ccc(-c4ccc(Cl)c(Cl)c4)o3)nc(CCc3ccccc3)c21	-0.218 (inactive)	-0.355	-0.946	0.0584 (inactive)	-0.691 (inactive)	-0.229 (inactive)
C=CCNC(=O)[C@@H]1[C@H]2C(=O)O[C@H](c3ccccc3)[C@H](c3ccccc3)N2[C@H](c2ccc(O)cc2)[C@@]12C(=O)N(C(=O)OCCOC)c1ccc(C#CCCO)cc12	2.07 (inactive)	0.749	1.05	-3.19 (inactive)	0.116 (inactive)	-0.365 (inactive)
C[C@]1(C(=O)NCCN2CCOCC2)c2ccccc2C(=O)N(Cc2cc(F)cc(C(F)(F)F)c2)[C@H]1c1ccc(CO)cc1	1.14 (inactive)	0.826	-0.736	-3.91 (inactive)	-0.69 (inactive)	-0.691 (inactive)
CC(C)C[C@@H]1NC(=O)[C@@]23C(=O)N[C@@H](Cc4ccccc4)C2[C@H](C)[C@@]2(C)O[C@H]2C3/C=C/C/C=C\CNC(=O)[C@@H](C)NC1=O (some centres not stated)	0.772 (inactive)	0.649	-1.65	-4.91 (inactive)	-0.674 (inactive)	-0.734 (inactive)
C=C[C@@H](C)[C@H](O)c1ccc(OCCO)cc1	0.313 (inactive)	0.0813	0.99	-0.166 (inactive)	0.485 (inactive)	0.739 (inactive)
CN(C)C(=O)[C@@]1(Cc2ccccc2N=[N+]=[N-])N=C(c2ccc(OCCCO)cc2)O[C@H]1c1ccccc1	1.47 (inactive)	0.821	-2.19	-4.9 (inactive)	-0.279 (inactive)	-0.303 (inactive)
C=CCC(OC(C)=O)[C@@H]1[C@@H](N(Cc2ccc(-c3ccccc3)cc2)C(=O)c2ccc(C)cc2)c2cc(OCCCO)ccc2N1C(=O)Cc1ccc2ccccc2c1 (some centres not stated)	0.254 (inactive)	0.0529	-0.481	-1.28 (inactive)	-0.816 (inactive)	-0.488 (inactive)
COC(=O)C1=CC(CCCO)=CC(C)N(Cc2cccc(OC(F)(F)F)c2)C=C1C(=O)OC (configuration not stated)	0.0257 (inactive)	0.526	-1.12	-7.74 (inactive)	-0.249 (inactive)	-0.655 (inactive)
[N-]=[N+]=NCc1ccccc1[C@@H]1OC(c2ccc(OCCCO)cc2)=N[C@]1(Cc1ccccc1)C(=O)NCCN1CCOCC1	-0.256 (inactive)	0.77	-2.2	-1.66 (inactive)	-0.294 (inactive)	-0.108 (inactive)
CN1C(=O)[C@@H]2[C@@H](CC(COc3ccccc3)=C([C@H](O)CCc3ccccc3)[C@@H]2CO)C1=O	-0.221 (inactive)	0.365	-0.0804	-6.39 (inactive)	-1.25 (inactive)	-1.34 (inactive)
C=C(COC)C(=O)CC[C@H](OC(=O)c1cccnc1)c1ccc(CO)o1	0.0246 (inactive)	0.193	0.535	-4.81 (inactive)	0.169 (inactive)	-0.143 (inactive)
C=C[C@H](C)[C@H](OC(=O)Nc1ccc(OC)cc1)c1ccc(OCCO)cc1	0.526 (inactive)	-0.0503	-1.15	-4.59 (inactive)	-0.806 (inactive)	-0.261 (inactive)
CC(C)[C@H]1NC(=O)[C@@]23C(=O)N[C@@H](Cc4ccccc4)C2[C@H](C)[C@@]2(C)O[C@H]2C3/C=C/C/C=C\CNC(=O)[C@H](Cc2ccccc2)NC1=O (some centres not stated)	0.21 (inactive)	0.763	-2.45	-5.69 (inactive)	0.174 (inactive)	0.5 (inactive)
